Screening results deposited in PubChem BioAssay by National Center for Advancing Translational Sciences (NCATS).
Sampled rows, rich in hits. Any-hit rate of the full collection: about 15%.
ELG1 DNA repair: ELG1-dependent DNA repair inhibition | HEK293T ELG1-luciferase reporter, luminescence, 16 h; DNA damage induced by 5-fluorouridine | Potency, µM (doses to about 46.1 µM), inactives show top-dose activity change, negative = inhibition, hits mostly inhibitors | 330,000 tested, 2.3% active; note: nearly all actives have a fitted effect of over 55% in size
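HEK293T cells expressing luciferase-tagged ELG1 (2,000/well) received 5-Fluorouridine plus compound or DMSO for 16 hr at 37 °C. Luciferase was read by ONE-Glo luminescence after 30 min at room temperature.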
TDP1 cell noCPT: qHTS for Inhibitors of human tyrosyl-DNA phosphodiesterase 1 (TDP1): qHTS in cells in absence of CPT; AID 686978, 2013; DT40 Tdp1-/- hTDP1 cells, no CPT, ATP luminescence, 48 h; Potency, µM (top dose mostly 46.2 µM), for inactives: at the highest dose activity change, negative = growth inhibition, usual class: inhibitors; 420,000 tested, 15% active; note: nearly all actives have a fitted effect of over 55% in size
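Compound effects on proliferation are scored in DT40 Tdp1-/-;hTDP1 cells in the absence of CPT. ATP levels (CellTiter-Glo luminescence) are recorded after a ≥48 hr, 37 °C incubation.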
ALOX12 inh: inhibitors of human 12S-lipoxygenase ALOX12; 580,000 tested, 1.1% active; P18054; purified 12hLO, xylenol orange hydroperoxide absorbance; AID 1671190; Potency, µM (titrated, usually from 108 µM), for the others: top-dose activity change, negative = inhibition, most hits filed as inhibitors
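Purified human 12hLO at 150 nM in 25 mM Hepes, 0.01% Triton X-100, pH 7.0, preincubated 15 min at room temperature with compound. Reaction started with 40 uM arachidonic acid, 30 min at room temperature. Hydroperoxide measured by Fe-xylenol orange, 573/405 nm absorbance ratio.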
Gal4-VP16 FLuc: Gal4-VP16 reporter inhibition counter-screen; Drosophila S2 Gal4-VP16 UAS-luciferase, luminescence, 20 h; Potency, µM (highest dose often 53.6 µM), for inactives: at the highest dose activity, negative = inhibition, actives largely listed as inhibitors; 310,000 tested, 3.5% active;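 note: Gal4-VP16 expression switched on by copper sulfate through the metallothionein promoter; nearly all actives have a fitted effect of over 50% in size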
TDP1 cell CPT: DT40-hTDP1 cell growth loss with CPT | chicken DT40 Tdp1-/-;hTDP1 cells + 20 nM CPT, ATP luminescence, 48 h | Potency, µM (titrated, usually from 46.2 µM), inactives show at the highest dose activity change, negative = growth inhibition, actives largely listed as inhibitors | 420,000 tested, 12% active; note: nearly all actives have a fitted effect of over 55% in size
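Chicken DT40 Tdp1-/- cells complemented with human TDP1, 400 cells/well, exposed to compounds plus 20 nM camptothecin for at least 48 h at 37 C; viability read as ATP content by CellTiter-Glo luminescence.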
RORgamma inh: ROR gamma (mouse) transcription inhibition | Drosophila S2 Gal4-RORgamma UAS-luciferase reporter, 20 h | P51450 | 310,000 tested, 5.4% active | AID 2551 | Potency, µM (highest dose often 53.6 µM), for the others: at the highest dose activity change, negative = inhibition, actives largely listed as inhibitors; note: nearly all actives have a fitted effect of over 60% in size
Target sequence (P51450 whole entry, looked up, the tested form may be a part): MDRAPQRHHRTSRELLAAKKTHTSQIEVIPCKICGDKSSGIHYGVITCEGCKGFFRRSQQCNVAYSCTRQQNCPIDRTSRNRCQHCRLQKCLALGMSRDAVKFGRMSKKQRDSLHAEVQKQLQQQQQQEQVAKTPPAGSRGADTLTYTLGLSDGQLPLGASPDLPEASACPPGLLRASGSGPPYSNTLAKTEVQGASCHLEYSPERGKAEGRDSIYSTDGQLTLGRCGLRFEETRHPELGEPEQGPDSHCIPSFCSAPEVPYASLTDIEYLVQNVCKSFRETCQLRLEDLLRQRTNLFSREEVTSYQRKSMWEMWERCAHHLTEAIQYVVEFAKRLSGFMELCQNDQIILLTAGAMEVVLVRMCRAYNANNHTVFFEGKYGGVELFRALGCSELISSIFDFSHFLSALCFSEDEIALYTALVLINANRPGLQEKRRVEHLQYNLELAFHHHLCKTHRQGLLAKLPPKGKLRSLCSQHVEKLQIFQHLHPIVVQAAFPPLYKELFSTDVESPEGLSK
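Stable Schneider cell line, Gal4 DNA-binding domain fused to ROR gamma, UAS-luciferase. Cmpd 1 hr RT → CuSO4 700 uM final → 20 hr RT → luciferase reagent 10 min → luminescence.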
Active calls of the source: *; [ ] = another dose, or the depositor's remark. Calls come from the whole dose curve; as a rule, active = well fitted curve in the direction sought with a large enough effect; inconclusive = small, poorly fitted or top-dose-only effect, or another doubt; inactive = no such curve, though single readings can be large; an effect the other way counts as inactive or inconclusive. % is set by controls: 0 for no effect and ±100 for the full control effect; potency is the fitted concentration of half-maximal effect.

Screening O=C(NC(=S)Nc1ccccc1N1CCOCC1)c1cccc([N+](=O)[O-])c1 returned ELG1 DNA repair inconclusive, TDP1 cell noCPT -28%, ALOX12 inh 408%, Gal4-VP16 FLuc 4µM*, TDP1 cell CPT -19% and RORgamma inh 1.6µM*.
CCc1cccc(C)c1NC(=O)/C=C/c1cccs1 was read as ALOX12 inh 6%.
Screening N=C1C(c2nc3ccccc3c(=O)[nH]2)=C(O)CN1c1cccc(Cl)c1Cl returned ALOX12 inh -6%.
For O=C(Nc1cccc2ncccc12)c1ccc(-c2ccc(Br)cc2)o1 the results were ELG1 DNA repair inconclusive, TDP1 cell noCPT 23µM*, ALOX12 inh inconclusive, Gal4-VP16 FLuc -1%, TDP1 cell CPT 18µM* and RORgamma inh 30%.
O=C(c1ccco1)N1CCN(c2ncnc3c2oc2ccccc23)CC1 was read as ELG1 DNA repair inconclusive, TDP1 cell noCPT 13µM*, ALOX12 inh 37%, Gal4-VP16 FLuc -8%[0.365 µM], TDP1 cell CPT 21µM* and RORgamma inh inconclusive.
S=c1[nH]nc(C2CCCCC2)n1/N=C/c1cccc(Cl)c1Cl was read as ELG1 DNA repair -1%, TDP1 cell noCPT 23µM*, ALOX12 inh inconclusive, Gal4-VP16 FLuc 5µM*, TDP1 cell CPT inconclusive and RORgamma inh 3.5µM*.
O=C(C[n+]1ccccc1)c1cccc([N+](=O)[O-])c1 was read as TDP1 cell noCPT -3% and TDP1 cell CPT -8%.
CCN(CC)S(=O)(=O)c1ccc2oc(C(=O)N3CCOCC3)c(C)c2c1 was read as ELG1 DNA repair -8%, TDP1 cell noCPT inconclusive, ALOX12 inh 0%, Gal4-VP16 FLuc -7%, TDP1 cell CPT -11% and RORgamma inh 4%.
COCC(=O)Nc1nc(-c2ccccc2)c(C)s1 was read as ELG1 DNA repair 3%, TDP1 cell noCPT -5%, ALOX12 inh inconclusive, Gal4-VP16 FLuc -5%, TDP1 cell CPT 3% and RORgamma inh 0%.
Screening CCOc1ccc(CNCc2cccn2-c2nnc(N3CCN(C)CC3)s2)cc1 returned ALOX12 inh 9%.
`COC(=O)C1=C(C)NC(C)=C([N+](=O)[O-])[C@@H]1c1ccccc1C(F)(F)F` gave TDP1 cell noCPT 30µM*, ALOX12 inh inconclusive, Gal4-VP16 FLuc 3%, TDP1 cell CPT 30µM* and RORgamma inh -2%.
Screening NC(=O)C1CCN(C(=O)C2CCN(S(=O)(=O)Cc3c(F)cccc3Cl)CC2)CC1 returned ALOX12 inh -4%.
Screening O=C(c1ccccn1)N1CCCCCC1CN1CCCC1 (configuration not stated) returned ALOX12 inh 87%.
Screening COc1ccc(N2CC(O)(c3ccc(F)cc3)[N+]3=C2CCCC3)cc1 (configuration not stated) returned ELG1 DNA repair 3%, TDP1 cell noCPT inconclusive, ALOX12 inh -3%, Gal4-VP16 FLuc -2%, TDP1 cell CPT inconclusive and RORgamma inh 4%.
CCCOc1ccc(C(=O)Nc2ccc3c(c2)OCO3)cc1 was read as ELG1 DNA repair inconclusive, TDP1 cell noCPT 13%, ALOX12 inh -4%, Gal4-VP16 FLuc 0%, TDP1 cell CPT 3% and RORgamma inh 30%.
Cc1ccc(CN2CCC2(C)C(=O)NC2CCc3ccccc32)cc1 (configuration not stated) was read as TDP1 cell noCPT 23µM*, ALOX12 inh inconclusive and TDP1 cell CPT inconclusive.
Cc1cccc(C(C)C)c1NC(=O)CN(C)Cc1cccc(F)c1 was read as ELG1 DNA repair 10%, TDP1 cell noCPT 23µM*, ALOX12 inh -3%, Gal4-VP16 FLuc 1%, TDP1 cell CPT inconclusive and RORgamma inh 13%.
For CC(OC(=O)c1ccc2ccccc2c1)C(=O)N(C)Cc1ccccc1 (configuration not stated) the results were ELG1 DNA repair -20%, TDP1 cell noCPT 21µM*, ALOX12 inh inconclusive and TDP1 cell CPT inconclusive.
CCCCCCCCC/C(=N\O)c1ccccn1 was read as ELG1 DNA repair inconclusive, TDP1 cell noCPT 23µM*, ALOX12 inh 0%, Gal4-VP16 FLuc 11µM*, TDP1 cell CPT 23µM* and RORgamma inh 3.5µM*.
`COc1cccc(Cn2nc3c4cc(F)ccc4n(Cc4ccc(F)cc4)cc-3c2=O)c1` gave ELG1 DNA repair 1%, TDP1 cell noCPT inconclusive, ALOX12 inh 0%, Gal4-VP16 FLuc 1%, TDP1 cell CPT -9% and RORgamma inh 23%.
For Cc1cc(Oc2ccccc2)nc(SCC(=O)Nc2ccccc2)n1 the results were ELG1 DNA repair -24%, TDP1 cell noCPT -29%, ALOX12 inh -14%, Gal4-VP16 FLuc 2%, TDP1 cell CPT inconclusive and RORgamma inh -14%.
For CCc1ccc(CN(C)Cc2nc(Cc3cccc(C(F)(F)F)c3)no2)nc1 the results were ELG1 DNA repair -10%, TDP1 cell noCPT inconclusive, ALOX12 inh 3%, Gal4-VP16 FLuc inconclusive, TDP1 cell CPT -29% and RORgamma inh 2.2µM*.
`CN(C)/C=N/NC(=O)c1ccccc1` gave ELG1 DNA repair 8%, TDP1 cell noCPT 19%, ALOX12 inh 8%, Gal4-VP16 FLuc -19%, TDP1 cell CPT -4% and RORgamma inh 1%.
`CCOC(=O)c1ccc2c(c1)n(CC)c(/C=C/Nc1ccccc1)[n+]2CC` gave ELG1 DNA repair inconclusive, TDP1 cell noCPT 12µM*, ALOX12 inh inconclusive, Gal4-VP16 FLuc -11%, TDP1 cell CPT 18µM* and RORgamma inh -3%.
`O=C(c1cc(C2CC2)nc2onc(C3CCCNC3)c12)N1CCOCC1` (configuration not stated) gave ALOX12 inh -1%[6.33 µM].
For CC(C)(C)C(=O)N1CCC(O)(CS(=O)(=O)Cc2ccccc2Cl)CC1 the results were ELG1 DNA repair 0%, TDP1 cell noCPT -9%, ALOX12 inh 0%, Gal4-VP16 FLuc 5.6µM*, TDP1 cell CPT -25% and RORgamma inh inconclusive.
